This passage reports growth results from PubChem BioAssay (NCI).

Test systems include RPMI-8226 leukemia; OVCAR-8 ovarian; OVCAR-5 ovarian; OVCAR-4 ovarian; SK-OV-3 ovarian; OVCAR-3 ovarian; HS 578T breast; NCI/ADR-RES ovarian; T-47D breast; BT-549 breast; MDA-MB-435 melanoma; SW-620 colon; MCF7 breast; HCT-116 colon; HCC-2998 colon; KM12 colon; MDA-MB-468 breast; IGROV1 ovarian.
What all share (experiment): NCI-60 one-dose screen, 48 h (100 = growth as untreated, 0 = no growth, -100 = all killed)
Conditions in all cases: 10 µM

About 83,000 compounds went through this panel and 20% of them were active in at least one assay; those are over-represented in the sample as a whole.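 Single-dose data. Exposure time 48 hours. Values below 10 considered active.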 A number with no mark means an inactive call. The source made the active and inactive calls.

On to `Nc1cccnc1/C=N/NC(=S)NCCNC(=O)c1ccc(-n2nc(-c3ccccc3O)nc2-c2ccccc2O)cc1`, for which the growth in the assay with RPMI-8226 leukemia was -3.08% (active); in the assay on OVCAR-8 ovarian, 14.6%; in the assay on OVCAR-5 ovarian it was 26.3%; with OVCAR-4 ovarian, 22.1%; with SK-OV-3 ovarian, 17.1%; in the assay on OVCAR-3 ovarian, 39.6%. Besides, the growth in the assay on HS 578T breast was 34.6%; in the assay with NCI/ADR-RES ovarian, 67.4%; in the assay with T-47D breast it was 7.42% (active); in the assay on BT-549 breast it was -5.4% (active); with MDA-MB-435 melanoma, 53.8%; in the assay on SW-620 colon it was 58.5%. The growth with MCF7 breast was 5.17% (active); in the assay on HCT-116 colon it was 7.1% (active); in the assay on HCC-2998 colon, -7.32% (active); in the assay on KM12 colon, 11.6%; with MDA-MB-468 breast it was -56.1% (active).
Consider `CC(=C(c1ccc(OCCN2CCCCCC2)cc1)c1ccc(OCCN2CCCCCC2)cc1)c1ccc(Cl)cc1`, for which the growth with RPMI-8226 leukemia is -63.6% (active); in the assay on OVCAR-8 ovarian, -95.3% (active); with OVCAR-4 ovarian it was -96.3% (active); with SK-OV-3 ovarian, -100% (active); in the assay on IGROV1 ovarian, -94.1% (active); in the assay on OVCAR-3 ovarian it was -92.6% (active). The growth in the assay on HS 578T breast is -48% (active); in the assay on NCI/ADR-RES ovarian, -97.7% (active); in the assay with T-47D breast it was -58.8% (active); in the assay on MDA-MB-435 melanoma, -100% (active); in the assay on SW-620 colon, -61.1% (active); in the assay with MCF7 breast, -79.6% (active). For the same compound, the growth with HCT-116 colon is -61.9% (active); in the assay with HCC-2998 colon, -97.8% (active); in the assay with KM12 colon it was -73% (active); in the assay with MDA-MB-468 breast, -91.6% (active).
Consider `COc1cccc2nc(Nc3ccc(F)c(NC(=O)c4ccc(CN5CCN(C)CC5)c(C(F)(F)F)c4)c3)ccc12`, for which the growth in the assay on RPMI-8226 leukemia was -43.9% (active); in the assay with OVCAR-8 ovarian, 30.9%; in the assay with OVCAR-5 ovarian it was 72.5%; in the assay with OVCAR-4 ovarian it was 32.6%; in the assay with SK-OV-3 ovarian, 53.8%; in the assay with OVCAR-3 ovarian it was -33.3% (active). Further, the growth in the assay on HS 578T breast was 6.57% (active); in the assay with NCI/ADR-RES ovarian, -3.12% (active); in the assay on T-47D breast, 22%; in the assay on BT-549 breast, 82.6%; with MDA-MB-435 melanoma, -69.3% (active); in the assay on SW-620 colon it was -63% (active). Besides, the growth in the assay with MCF7 breast is -61.3% (active); with HCT-116 colon it was 1.84% (active); in the assay on HCC-2998 colon, -94.5% (active); with KM12 colon, -22.2% (active); in the assay with MDA-MB-468 breast it was -48.9% (active).
For `COc1cccc(C(N)=Nc2ccc(OCCCCCCn3cncn3)cc2)c1`, the growth in the assay with RPMI-8226 leukemia was 16%; in the assay on OVCAR-5 ovarian, 28.2%; in the assay with OVCAR-4 ovarian, 60.7%; with SK-OV-3 ovarian, 29.6%; in the assay with IGROV1 ovarian, 31.4%; with OVCAR-3 ovarian, 16.2%. Also, the growth in the assay on HS 578T breast is 26.4%; in the assay with T-47D breast, 46.1%; in the assay on BT-549 breast, 20.5%; in the assay on SW-620 colon, 38.1%; with MCF7 breast it was 19.2%; with HCC-2998 colon it was 18.5%. Further, the growth was 18.6% in the assay with KM12 colon and 17.5% with MDA-MB-468 breast.
With `COc1ccc(CCN2C(=O)/C(=C/c3csc(C#N)n3)SC2=S)cc1OC`, the growth with RPMI-8226 leukemia was -7.56% (active); in the assay on OVCAR-8 ovarian, 69.2%; in the assay with OVCAR-4 ovarian, 66.3%; in the assay with SK-OV-3 ovarian, 107%; in the assay with IGROV1 ovarian, 90.7%; in the assay with OVCAR-3 ovarian, -17.7% (active). Besides, the growth was 66.3% in the assay with HS 578T breast; 93.3% with NCI/ADR-RES ovarian; -7.6% (active) in the assay with T-47D breast; 23.5% in the assay with MDA-MB-435 melanoma; -20.5% (active) in the assay with SW-620 colon; -15.9% (active) in the assay with MCF7 breast. For the same compound, the growth was -69.1% (active) in the assay on HCT-116 colon, 116% with HCC-2998 colon, 35% with KM12 colon and -80.6% (active) in the assay on MDA-MB-468 breast.
With `Cc1nc(Nc2nc(C)c3ccc(OCCN4CCOCC4)cc3n2)[nH]c(=O)c1C`, the growth is 7.09% (active) in the assay on RPMI-8226 leukemia; 0.429% (active) in the assay on OVCAR-8 ovarian; -39.9% (active) in the assay on OVCAR-5 ovarian; -22.1% (active) with OVCAR-4 ovarian; -6.44% (active) with SK-OV-3 ovarian; 3.38% (active) in the assay on OVCAR-3 ovarian. For the same compound, the growth is 11.9% in the assay with HS 578T breast; -19.5% (active) in the assay with NCI/ADR-RES ovarian; -10.5% (active) with T-47D breast; -74.2% (active) in the assay on BT-549 breast; -50.8% (active) with MDA-MB-435 melanoma; 8.56% (active) in the assay with SW-620 colon. In addition, the growth is 0.281% (active) in the assay on MCF7 breast, -72.8% (active) in the assay with HCC-2998 colon, 6.49% (active) with KM12 colon and -72.8% (active) with MDA-MB-468 breast.
With `C=CC(=O)Nc1ccc(C(=O)/C=C/c2ccc(N(C)CCF)cc2)c(O)c1`, the growth was 3.47% (active) in the assay on RPMI-8226 leukemia; -45.8% (active) in the assay on OVCAR-8 ovarian; 19.8% in the assay with OVCAR-4 ovarian; 3.61% (active) with SK-OV-3 ovarian; -53.5% (active) with IGROV1 ovarian; -69% (active) with OVCAR-3 ovarian. Moreover, the growth in the assay on HS 578T breast was 19.7%; with NCI/ADR-RES ovarian, 0.782% (active); with T-47D breast it was 5.88% (active); in the assay on BT-549 breast it was -65% (active); with MDA-MB-435 melanoma, -46.7% (active); in the assay with SW-620 colon it was 5.99% (active). The growth in the assay on MCF7 breast was -19.5% (active); in the assay with HCT-116 colon it was -66.2% (active); in the assay on HCC-2998 colon, -78.4% (active); in the assay with KM12 colon, -82.6% (active); with MDA-MB-468 breast, -73.6% (active).
On to `O=C1Nc2cc(-c3ccc(NC(=O)c4cccs4)cc3)ccc2/C1=C/c1ccc[nH]1`, for which the growth is 52.4% with RPMI-8226 leukemia; 63.4% in the assay on OVCAR-8 ovarian; 89.7% with OVCAR-5 ovarian; 50.4% with OVCAR-4 ovarian; 108% with SK-OV-3 ovarian; 69.6% in the assay with OVCAR-3 ovarian. The growth in the assay on HS 578T breast was 73.3%; with NCI/ADR-RES ovarian it was 62.1%; with T-47D breast, 22.2%; with BT-549 breast it was 91.7%; with MDA-MB-435 melanoma, 102%; in the assay with SW-620 colon it was 60.3%. Besides, the growth in the assay with MCF7 breast is -12.7% (active); with HCT-116 colon it was 53.3%; in the assay on HCC-2998 colon, 79.5%; in the assay on KM12 colon, 39.3%.
On to `CCOC(=O)C1=C(N)N(c2ccc(Cl)cc2)C2=C(C(=O)CC(C)(C)C2)C1c1ccc(N2CCOCC2)cc1` (centres undefined), for which the growth with RPMI-8226 leukemia is 99.9%; in the assay on OVCAR-8 ovarian, 100%; in the assay with OVCAR-4 ovarian, 105%; with SK-OV-3 ovarian, 109%; with IGROV1 ovarian, 98%; with OVCAR-3 ovarian it was 102%. Besides, the growth in the assay with HS 578T breast was 109%; in the assay with NCI/ADR-RES ovarian it was 97.4%; in the assay with T-47D breast, 90.8%; in the assay with BT-549 breast, 23.8%; in the assay with MDA-MB-435 melanoma, 101%; with SW-620 colon, 107%. For the same compound, the growth was 93.2% with MCF7 breast, 99.2% in the assay on HCT-116 colon and 84.2% in the assay on MDA-MB-468 breast.
